Among the data in PubChem BioAssay (NCI) are growth values, retold here.

The panel holds about 83,000 compounds, 20% with a hit somewhere; the sample as a whole holds those more often.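 Cell lines were cultured in 96-well plates, exposed to a single compound concentration, and assessed for percent growth 48 hours later.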 Unmarked numbers belong to inactive results. The source made the active and inactive calls.

The assay concerns HOP-62 NSCLC. The assay can be described thus: NCI-60 one-dose screen, 48 h (100 = growth as untreated, 0 = no growth, -100 = all killed). The settings on record: 10 µM unless noted. How it is done: Growth inhibition of the HOP-62 human Non-Small Cell Lung tumor cell line is measured as a screen for anti-cancer activity. Cells are grown in 96 well plates and exposed to the test compound for 48 hours. Compounds are tested at a single concentration, which is 10^-5 M for most compounds. The reported endpoint is percent growth (GI% or GIPRCNT), where numbers from 0 - 100% represent growth inhibition, and numbers from -100% - 0 represent cell death. For example, a value of 40 represents 60% growth inhibition. A value of 0 means no net growth occurred over the course of the experiment. A value of -40 indicates 40% of cells at the beginning of the experiment died by the end of the experiment. A value of -100 means all cells are dead at the end of the experiment.
NCI-60 Human Tumor Cell Lines Screen was performed using the standard one-dose NCI protocol, which is described in more detail at https://dtp.cancer.gov/discovery_development/nci-60/default.htm.
Compounds with GIPRCNT values below 10 were considered active. Activity score was based on GIPRCNT using the following formula: […]
Score is 0 for GIPRCNT values of 100 or above, 50 for GIPRCNT values of 0, and 100 for GIPRCNT values of -100.
On to `O=C1/C(=C/c2ccccn2)SC(=S)N1N1CCOCC1`, for which the growth is 96.6%. For `COCCn1cc(-c2nc(-c3cc4cccnc4n3C)cs2)c2ccccc21`, the growth was 52.5%.

`CCOC(=O)C#Cc1c(C(=O)OCC)nnn1[C@@H]1O[C@H](COC)[C@@H](OC)[C@H]1OC`: the growth was 97.8%. In the case of `CC(C)CCC[C@@H](C)[C@H]1CC[C@H]2[C@@H]3CC=C4c5sc(Nc6cc(C(F)(F)F)cc(C(F)(F)F)c6)nc5CC[C@]4(C)[C@H]3CC[C@]12C` it was 81.9%. In the case of `CN1C(=O)N2CN3CCCN(C3)CN3C(=S)NC1C23` (stereo not given), the growth is 104%. `N#CC1=C(N)Oc2c(sc3c(F)cccc23)C1c1ccc([N+](=O)[O-])cc1` (stereo not given): the growth was -33.4% (active). Next, `COC(=O)c1ccc2c(c1)c1c(C)c3cnccc3c(C)c1n2C`: -24.7% (active); `C(=C(\C1=NCCN1)n1ccc2ccccc21)/c1ccccc1`: 96.3%. In the case of `CCCn1c(=S)sc2c(NNC(C)=O)nc(C)nc21`, the growth is 78.3%. On to `Cc1nc(N/N=C/c2cn(-c3ccccc3)nc2-c2cc3ccccc3oc2=O)sc1N=Nc1ccccc1`, for which the growth is 66%. In the case of `O=S(=O)(N=C1C(Cl)=C(Cl)C(=NS(=O)(=O)c2ccccc2)C(Cl)=C1Cl)c1ccccc1` it was 91.5%; in that of `CC1(C)CC(=O)C2=C(C1)C(c1ccc(Cl)cc1)n1ncc(C#N)c1N2` (stereo not given), 104%. For the compound `COc1ccc(N/N=C/c2cn(-c3ccc(C(=O)O)cc3)nc2-c2cc3ccccc3oc2=O)cc1`, the growth was 84%. For `O=C(/C=C/c1ccco1)Nc1ncc(Cc2cc(Cl)ccc2Cl)s1`, the growth was 17.8%. Consider `CN(C)CCCn1c2c(c3ccncc3c1=O)C(=O)c1ccccc1-2`, for which the growth was -11.4% (active). `Fc1cccc(-c2nc(-c3c[nH]c4ncccc34)cs2)c1`: the growth was 48.9% [100 µM]. Next, `CSc1nc(-c2ccco2)c(C#N)c(=O)n1C`: 89.5%. In the case of `CCn1cc(Cc2cc(C(=O)Nc3cc4cc(OC)c(OC)cc4c(C)n3)ccc2Cl)cn1`, the growth was 39.8%.

As to `CS(=O)(=O)Nc1cc(-c2ccc3ncnc(Nc4ccc(F)c(Cl)c4)c3c2)ccc1Cl`, the growth is 64.7%. In the case of `CCN1C(=O)N(CC)C2C1NN=c1s/c(=C\c3ccc(OC)cc3)c(=O)n12` (stereo not given), the growth was 37.1%. With `COc1cc(/C=C/C(=O)N2CCN(C(=O)c3cc(OC)c(OC)c(OC)c3)CC2)ccc1OCCCOc1cc2c(cc1OC)C(=O)N1CCC[C@H]1C=N2`, the growth is 9.35% (active). Take `O=S(=O)(Nc1cc(Sc2nc3ccccc3s2)c(O)c2ccccc12)c1ccc2ccccc2c1`: the growth was 102%.

For `COc1ccc(-c2cc(-c3cccnc3)nc3sc4c(N)c(C(C)=O)c(-c5ccccc5)nc4c23)cc1OC`, the growth was 76.5%. Next, `Cc1nc2ccccc2c(/C=C/c2ccc(F)cc2)c1C(=O)/C=C/c1ccccc1`: -4.45% (active). On to `COc1c2c(cc3c1C(=O)N[C@@H]1[C@@H](O)[C@@H](O)[C@H](O)C[C@@H]31)OCCO2`, for which the growth was 99.9%. Next, `COc1ccc2c(c1)CC[C@@H]1[C@@H]2CC[C@]2(C)C3C(=CC(COC(C)=O)C4C(=O)N(c5ccc(Cl)cc5)C(=O)C43)C[C@@H]12` (stereo not given in full): 98.4%; `Cc1ccc(S(=O)(=O)OC[C@]23CCC(C)(C)C[C@H]2C2=CC[C@@H]4[C@@]5(C)CCCNC(C)(C)[C@@H]5CC[C@@]4(C)[C@]2(C)CC3)cc1`: 78.1%. Next, `COc1cc(C[C@H]2COc3cc(O)cc(O)c3C2=O)ccc1O`: 35.4%; `CC/C(=C(/c1ccc(O)cc1)c1ccc(OCCN2CCCCC2)cc1)c1ccc(OC)cc1`: 83.5%.

For the compound `Cn1c2ccccc2c2c3c(c4c5cc(Br)ccc5n(C)c4c21)C(=O)N(O)C3=O`, the growth is 0.364% (active). As to `Nc1cc(Br)cc2c1[nH]c(=O)c1ccccc12`, the growth is 102%. For the compound `C=C1CC[C@@H]2C(C)(C)[C@H](O)CC[C@@]2(C)[C@@H]1COc1ccc2ccc(=O)oc2c1`, the growth is 45.9%. Next, `O=c1cc(-c2ccccc2)nc(SCc2nc3cc(Cl)c(Cl)cc3[nH]2)[nH]1`: 93.2%; `Cc1cc(=O)oc2cc(Oc3nc(Br)cn4c(Br)cnc34)ccc12`: 51.7%. On to `COC1C(O)CC(OC2CC(OC3CC(O[C@@H]4C(=O)c5c(cc6cc(OC7CC(OC8CC(O)C(O)C(C)O8)C(O)C(C)O7)c(C)c(O)c6c5O)CC4[C@H](OC)C(=O)C(C)=O)OC(C)C3O)OC(C)C2O)OC1C` (stereo not given in full), for which the growth was -20.1% (active). As to `Cc1ncc(C(=O)Nc2ccc(CN3CCN(C)CC3)c(C(F)(F)F)c2)cc1C#Cc1cnc(N)c2ccc(C#N)cc12`, the growth is -7.92% (active).

For `COCCn1cc(-c2csc(-c3c[nH]c4ccccc34)n2)c2cccnc21`, the growth is 38.2%. Regarding `CN(C)Cc1cc(C(C)(C)C)cc(Br)c1O`, the growth was 110%. Next, `COc1cc(/C=C/C(=O)c2cccc(-n3cc(-c4ccc(Cl)cc4)[nH]c3=O)c2)ccc1O`: 130%; `C=C(C)[C@@H]1CC[C@]2(C)[C@H](C=CC3=C4C[C@@](C)(CO)CC[C@]4(C)CC[C@]32C)[C@@]1(C)CCCN`: -54.9% (active).
